In all, about 5,000 sequences were measured (“log2 normalized fluorescence”: median about 0.089, highest 2% from about 0.81 on). The full list was thinned out, with the highest values kept by preference.
Each sequence was assayed against MYC (p64);MAX (p21), in MYC:MAX (human;human, UniProt P01106-1;P61244-2 1-439;1-151, |) (assay: protein-binding microarray (anti-MAX antibody); PBM: 15 mM Tris-HCl pH 7.5, 100 mM KCl, 0.075% NP40, 7.5 mM beta-mercaptoethanol, 375 ng/ul BSA, 8 ng/ul poly(dA-dT):(dA-dT), 550 ng complex, 60 min, room tempe; high values mean tight binding). Settings: protein: recombinant;recombinant; tags: 6xHis;6xHis; copies: 1;1; label: 3' end of printed strand (linker) attached to glass slide; dsDNA, one strand shown.
Procedure, shortened: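 A custom Agilent glass array held ~5000 unique 12-nt sequences in triplicate spots, made double-stranded by primer extension. His-tagged human MYC:MAX or MAX:MAX dimers (550 ng, produced in E. coli) were applied for 60 min at room temperature in Tris-KCl buffer, pH 7.5, with NP40, BSA and poly(dA-dT) competitor. Anti-MAX and secondary antibodies detected bound protein, with scanning at 543 nm, and binding is given as log2 normalized fluorescence.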

Sequence of MYC (p64);MAX (p21), in MYC:MAX (P01106 16-454, chain 1 of 2): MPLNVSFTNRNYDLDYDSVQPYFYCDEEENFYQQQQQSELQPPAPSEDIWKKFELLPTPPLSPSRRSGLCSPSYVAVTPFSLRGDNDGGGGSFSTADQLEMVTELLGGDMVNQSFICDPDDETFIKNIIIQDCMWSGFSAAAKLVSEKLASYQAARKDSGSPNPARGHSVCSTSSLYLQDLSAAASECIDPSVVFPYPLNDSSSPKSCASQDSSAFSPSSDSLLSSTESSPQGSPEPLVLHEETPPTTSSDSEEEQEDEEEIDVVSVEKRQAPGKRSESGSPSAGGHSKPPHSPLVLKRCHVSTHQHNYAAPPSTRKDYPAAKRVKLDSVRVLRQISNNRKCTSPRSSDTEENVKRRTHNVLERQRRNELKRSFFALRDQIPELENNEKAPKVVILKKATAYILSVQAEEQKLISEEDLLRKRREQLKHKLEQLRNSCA
Sequence of MYC (p64);MAX (p21), in MYC:MAX (P61244 other isoform, or with tags, fused parts or gaps |, chain 2 of 2): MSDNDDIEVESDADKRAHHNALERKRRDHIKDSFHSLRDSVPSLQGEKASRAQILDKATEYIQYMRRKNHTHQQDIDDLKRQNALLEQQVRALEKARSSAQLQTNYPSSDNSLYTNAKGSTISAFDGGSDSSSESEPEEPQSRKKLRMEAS

Sequence	binding signal
CCGGCTGAGTATACGTATTAATAGCTAAGATTACTATATCGACG	0.0171 log2 normalized fluorescence
CCGGCCGCCACGTAGTATTAATAGCTAAGATTACTATATCGACG	0.312 log2 normalized fluorescence
CCGGCTGAGCACACGTATTAATAGCTAAGATTACTATATCGACG	0.338 log2 normalized fluorescence
CCGGCTGATGCGCAGTATTAATAGCTAAGATTACTATATCGACG	0.0262 log2 normalized fluorescence
CCGGCTGTCACGTGGTATTAATAGCTAAGATTACTATATCGACG	0.706 log2 normalized fluorescence
CCGGCTGAACGCGTGTATTAATAGCTAAGATTACTATATCGACG	0.587 log2 normalized fluorescence
CCGGCAAACACGATGTTTTAATAGCTAAGATTACTATATCGACG	0.827 log2 normalized fluorescence
CCGGCGTGCACGTGGTATTAATAGCTAAGATTACTATATCGACG	0.856 log2 normalized fluorescence
CCGGCAGACACGTCGTATTAATAGCTAAGATTACTATATCGACG	0.32 log2 normalized fluorescence
CCGGCCGTCACGTGGTATTAATAGCTAAGATTACTATATCGACG	0.809 log2 normalized fluorescence
CCGGCTGATCCCCCGTATTAATAGCTAAGATTACTATATCGACG	0.0512 log2 normalized fluorescence
CCGGCTCACACGTTTTATTAATAGCTAAGATTACTATATCGACG	0.662 log2 normalized fluorescence
CCGGCTGAGCAACTGTATTAATAGCTAAGATTACTATATCGACG	0.128 log2 normalized fluorescence
CCGGCTGAGGTCGCGTATTAATAGCTAAGATTACTATATCGACG	0.0221 log2 normalized fluorescence
CCGGCTGATTTAATGTATTAATAGCTAAGATTACTATATCGACG	0.0643 log2 normalized fluorescence
CCGGCTGAACAAGTGTATTAATAGCTAAGATTACTATATCGACG	0.224 log2 normalized fluorescence
CCGGCTGGAGCGTGGTATTAATAGCTAAGATTACTATATCGACG	0.418 log2 normalized fluorescence
CCGGCCGACACGTGGTATTAATAGCTAAGATTACTATATCGACG	1.07 log2 normalized fluorescence
CCGGCTGACACGTGGATTTAATAGCTAAGATTACTATATCGACG	0.893 log2 normalized fluorescence
CCGGCTGGCACGTGGTATTAATAGCTAAGATTACTATATCGACG	0.809 log2 normalized fluorescence
CCGGCTGACACGTGATTTTAATAGCTAAGATTACTATATCGACG	0.626 log2 normalized fluorescence
CCGGCCGACACGTGCTATTAATAGCTAAGATTACTATATCGACG	0.722 log2 normalized fluorescence
CCGGCTGAAACGTTGTATTAATAGCTAAGATTACTATATCGACG	0.435 log2 normalized fluorescence
CCGGCTGCCACGTGGTGTTAATAGCTAAGATTACTATATCGACG	0.763 log2 normalized fluorescence
CCGGCTATTACGTGGTATTAATAGCTAAGATTACTATATCGACG	0.323 log2 normalized fluorescence
CCGGCTCACACGTGTTATTAATAGCTAAGATTACTATATCGACG	0.827 log2 normalized fluorescence
CCGGCTGAAGGATGGTATTAATAGCTAAGATTACTATATCGACG	0.0538 log2 normalized fluorescence
CCGGCAGACACGAGGTTTTAATAGCTAAGATTACTATATCGACG	0.64 log2 normalized fluorescence
CCGGCTGCCACGTGGTATTAATAGCTAAGATTACTATATCGACG	0.82 log2 normalized fluorescence
CCGGCTGACACGTAGTTTTAATAGCTAAGATTACTATATCGACG	0.406 log2 normalized fluorescence

From article PMC5515408, “Sequence-specific DNA binding by MYC/MAX to low-affinity non-E-box motifs”
